This is part of a sample that, as a whole, favours compounds with a hit. Of some 79,000 tested, about 15% had one in any assay. Calls of active or inactive are those of the source. No stated cut-off is given here; in the data, active means growth inhibition above about 70%; inactive means the rest.
How the values were obtained:
[1] = NCI Yeast Anticancer Drug Screen. Data for the wt1 strain (AID 149);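 further: 0% = growth of vehicle-treated wt1 cultures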; conditions: S. cerevisiae wt1 strain (SPY 50644) growth inhibition, stronger effect = higher value
Summary of the method: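 Growth inhibition read against vehicle controls after compound exposure of the wt1 yeast strain.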

[2] = NCI Yeast Anticancer Drug Screen. Data for the rad50EPP+ strain (AID 151);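 further: 0% = growth of vehicle-treated control cultures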; conditions: S. cerevisiae rad50 mutant strain, stronger effect = higher value
Summary of the method: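 rad50EPP+ yeast treated with test compounds. Readout: growth vs vehicle control.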

[3] = NCI Yeast Anticancer Drug Screen. Data for the mgt1 strain (AID 153); conditions: S. cerevisiae mgt1 mutant growth inhibition, stronger effect = higher value
Summary of the method: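 Growth inhibition relative to vehicle controls was scored for the mgt1 yeast strain after compound exposure.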

[4] = NCI Yeast Anticancer Drug Screen. Data for the rad50 strain (AID 155);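 further: 0% = growth of vehicle-only cultures of the same strain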; conditions: S. cerevisiae rad50 strain growth inhibition, stronger effect = higher value
Summary of the method: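 Readout: growth inhibition relative to vehicle-treated cultures. Compound exposure was carried out in a genetically defined yeast strain deficient in DNA damage repair.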

[5] = NCI Yeast Anticancer Drug Screen. Data for the mec2-1 strain (AID 157); conditions: S. cerevisiae mec2-1 strain, stronger effect = higher value
Summary of the method: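 Growth inhibition is read against vehicle-treated controls after compound exposure of the mec2-1 yeast strain, which is defective in DNA damage repair or cell cycle control.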

[6] = NCI Yeast Anticancer Drug Screen. Data for the rad14 strain (AID 159);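 further: 0% = growth of vehicle-treated control cultures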; conditions: S. cerevisiae rad14 strain growth inhibition, stronger effect = higher value
Summary of the method: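 Growth inhibition vs vehicle controls; genetically altered yeast strain (DNA damage repair defect) treated with test compounds.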

[7] = NCI Yeast Anticancer Drug Screen. Data for the sgs1 mgt1 strain (AID 161);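 further: 0% = growth of cultures given vehicle only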; conditions: S. cerevisiae sgs1 mgt1 strain, stronger effect = higher value
Summary of the method: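 Percent growth inhibition was derived by comparing compound-exposed mutant yeast with vehicle-exposed cultures. The strain carries alterations in DNA damage repair.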

[8] = NCI Yeast Anticancer Drug Screen. Data for the CLN2oe strain (AID 163);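 further: 0% = growth of vehicle-only control cultures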; conditions: S. cerevisiae CLN2oe strain, stronger effect = higher value
Summary of the method: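 Compound-treated yeast; growth vs vehicle ctrl = % inhibition. Genetically altered strain (cell-cycle control).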

[9] = NCI Yeast Anticancer Drug Screen. Data for the cln2 rad14 strain (AID 165);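 further: 0% = growth equal to vehicle treated cultures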; conditions: S. cerevisiae cln2 rad14 strain, stronger effect = higher value
Summary of the method: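 Growth inhibition, relative to vehicle-treated controls, is the read-out. The test organism is a yeast strain with defined genetic alterations, cln2 rad14.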

[10] = NCI Yeast Anticancer Drug Screen. Data for the bub3 strain (AID 167); conditions: S. cerevisiae bub3 mutant strain, stronger effect = higher value
Summary of the method: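 Readout: yeast growth inhibition, expressed relative to vehicle-only wells. The test organism is a mutant strain from a panel with lesions in DNA repair or checkpoint genes.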

[11] = NCI Yeast Anticancer Drug Screen. Data for the wt2 strain (AID 169);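 further: 0% = growth of vehicle-treated yeast cultures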; conditions: S. cerevisiae wt2 strain growth inhibition, stronger effect = higher value
Summary of the method: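 Compound exposure of yeast; growth compared with vehicle controls; inhibition reported.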

[12] = at 5.0 µM (retest, dose inferred, filed as 0.5)
[13] = at 50.0 µM (retest, dose inferred, filed as 5.0)

Measured: growth inhibition

CCOC(=O)C1C2c3ccccc3C(c3ccccc32)C1C(=O)OCC (stereo not given)
active: [1]; at 100.0 µM 79% | [3]; at 100.0 µM 93% | [4]; [13] 77% | [4]; at 100.0 µM 91% | [5]; at 50.0 µM 74.7% | [5]; at 100.0 µM 89% | [6]; at 100.0 µM 90% | [7]; [13] 89% | [7]; at 50.0 µM 80.2% | [8]; at 100.0 µM 93% | [10]; at 100.0 µM 76% | [11]; at 100.0 µM 95%
inactive: [1]; at 1.2 µM -1% | [1]; at 3.7 µM -2% | [1]; at 11.0 µM -1% | [1]; at 33.0 µM 2% | [2]; at 1.2 µM -1% | [2]; at 3.7 µM -2% | [2]; at 11.0 µM 2% | [2]; at 33.0 µM -2% | [2]; at 100.0 µM 1% | [3]; at 1.2 µM -1% | [3]; at 3.7 µM 1% | [3]; at 11.0 µM 4% | [3]; at 33.0 µM 7% | [4]; at 1.2 µM 3% | [4]; at 3.7 µM 3% | [4]; [12] 13% | [4]; at 11.0 µM 8% | [4]; at 33.0 µM 15% | [4]; at 50.0 µM 17.3% | [5]; at 1.2 µM -1% | [5]; at 3.7 µM 1% | [5]; [12] -8% | [5]; at 11.0 µM 3% | [5]; at 33.0 µM 6% | [5]; [13] 1% | [6]; at 1.2 µM 5% | [6]; at 3.7 µM 7% | [6]; at 11.0 µM 12% | [6]; at 33.0 µM 16% | [7]; [12] 2% | [8]; at 1.2 µM 7% | [8]; at 3.7 µM 7% | [8]; at 11.0 µM 19% | [8]; at 33.0 µM 30% | [9]; [12] -4% | [9]; [13] 28% | [9]; at 50.0 µM 56.7% | [10]; at 1.2 µM 0% | [10]; at 3.7 µM 8% | [10]; [12] 18% | [10]; at 11.0 µM 11% | [10]; at 33.0 µM 17% | [10]; [13] 60% | [10]; at 50.0 µM 49% | [11]; at 1.2 µM -12% | [11]; at 3.7 µM -11% | [11]; at 11.0 µM 7% | [11]; at 33.0 µM 6%

Reference: PubChem BioAssay (NCI)
